For orientation: inhibition means the drop in the measured response relative to a control, in per cent. A higher inhibition goes with a response far below the control.

The target in assay [1] is Protein kinase C gamma type (Homo sapiens) (UniProt P05129). The following applies: at 1 µM.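 Note: each value is an averaged percent inhibition of the enzyme.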
Assay [2] has as its target T1, Protein kinase C iota type (Homo sapiens) (UniProt P41743).
T1 sequence (whole entry): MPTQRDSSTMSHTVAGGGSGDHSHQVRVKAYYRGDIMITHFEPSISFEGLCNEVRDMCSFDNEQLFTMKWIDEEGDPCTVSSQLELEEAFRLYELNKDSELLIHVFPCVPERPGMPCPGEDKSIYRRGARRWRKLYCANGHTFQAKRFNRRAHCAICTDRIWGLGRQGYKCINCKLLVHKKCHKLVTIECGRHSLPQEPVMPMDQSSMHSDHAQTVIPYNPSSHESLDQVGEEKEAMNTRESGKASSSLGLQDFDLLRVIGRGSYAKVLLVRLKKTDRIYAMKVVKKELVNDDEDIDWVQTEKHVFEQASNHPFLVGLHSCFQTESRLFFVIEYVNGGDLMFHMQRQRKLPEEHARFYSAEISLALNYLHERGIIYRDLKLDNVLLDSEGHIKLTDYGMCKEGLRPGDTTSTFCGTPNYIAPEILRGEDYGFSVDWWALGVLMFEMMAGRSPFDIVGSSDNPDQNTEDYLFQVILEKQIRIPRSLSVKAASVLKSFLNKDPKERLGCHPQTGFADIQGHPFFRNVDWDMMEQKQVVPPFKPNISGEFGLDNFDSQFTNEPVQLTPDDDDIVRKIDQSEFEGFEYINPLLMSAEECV
As to conditions: at 0.1 µM.

The target in assay [3] is T1, Protein kinase C iota type (Homo sapiens). As to conditions: at 1 µM.
Assay [4] has as its target Protein kinase C theta type (Homo sapiens) (UniProt Q04759). As to conditions: at 0.1 µM.
For assay [5] the target is unchanged. The following applies: at 1 µM.
The target in assay [6] is Protein kinase C beta type (Homo sapiens) (UniProt P05771). The following applies: at 0.1 µM.
Assay [7] has the same target. As to conditions: at 1 µM.
Assay [8] concerns the target T2, Serine/threonine-protein kinase D1 (Homo sapiens) (UniProt Q15139).
T2 sequence (whole entry): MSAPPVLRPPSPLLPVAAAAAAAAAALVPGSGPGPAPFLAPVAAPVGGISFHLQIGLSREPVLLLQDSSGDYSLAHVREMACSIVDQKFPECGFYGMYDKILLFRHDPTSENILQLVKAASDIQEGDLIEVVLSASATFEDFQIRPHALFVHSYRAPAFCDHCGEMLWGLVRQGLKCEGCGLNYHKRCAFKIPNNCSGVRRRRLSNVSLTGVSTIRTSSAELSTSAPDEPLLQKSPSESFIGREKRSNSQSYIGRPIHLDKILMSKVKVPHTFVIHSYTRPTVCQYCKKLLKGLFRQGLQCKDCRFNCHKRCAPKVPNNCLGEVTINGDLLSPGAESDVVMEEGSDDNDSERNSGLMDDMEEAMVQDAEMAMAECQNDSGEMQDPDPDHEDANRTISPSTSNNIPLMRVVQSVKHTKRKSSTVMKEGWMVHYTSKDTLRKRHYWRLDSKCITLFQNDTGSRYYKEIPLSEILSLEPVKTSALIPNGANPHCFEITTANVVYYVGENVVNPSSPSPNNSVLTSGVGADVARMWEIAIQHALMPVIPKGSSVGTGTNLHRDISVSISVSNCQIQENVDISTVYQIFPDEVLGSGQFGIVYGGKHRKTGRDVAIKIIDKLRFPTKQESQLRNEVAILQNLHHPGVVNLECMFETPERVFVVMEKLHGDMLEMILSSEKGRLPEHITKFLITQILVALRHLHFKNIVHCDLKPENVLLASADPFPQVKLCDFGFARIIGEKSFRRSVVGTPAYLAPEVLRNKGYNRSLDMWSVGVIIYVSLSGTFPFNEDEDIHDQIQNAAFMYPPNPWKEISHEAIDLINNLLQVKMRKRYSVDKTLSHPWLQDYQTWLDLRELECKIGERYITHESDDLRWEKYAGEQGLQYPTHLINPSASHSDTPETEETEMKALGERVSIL
As to conditions: at 0.1 µM.

In assay [9] the target is T2, Serine/threonine-protein kinase D1 (Homo sapiens). The following applies: at 1 µM.
For assay [10], the target named is T3, Serine/threonine-protein kinase D2 (Homo sapiens) (UniProt Q9BZL6).
T3 sequence (whole entry): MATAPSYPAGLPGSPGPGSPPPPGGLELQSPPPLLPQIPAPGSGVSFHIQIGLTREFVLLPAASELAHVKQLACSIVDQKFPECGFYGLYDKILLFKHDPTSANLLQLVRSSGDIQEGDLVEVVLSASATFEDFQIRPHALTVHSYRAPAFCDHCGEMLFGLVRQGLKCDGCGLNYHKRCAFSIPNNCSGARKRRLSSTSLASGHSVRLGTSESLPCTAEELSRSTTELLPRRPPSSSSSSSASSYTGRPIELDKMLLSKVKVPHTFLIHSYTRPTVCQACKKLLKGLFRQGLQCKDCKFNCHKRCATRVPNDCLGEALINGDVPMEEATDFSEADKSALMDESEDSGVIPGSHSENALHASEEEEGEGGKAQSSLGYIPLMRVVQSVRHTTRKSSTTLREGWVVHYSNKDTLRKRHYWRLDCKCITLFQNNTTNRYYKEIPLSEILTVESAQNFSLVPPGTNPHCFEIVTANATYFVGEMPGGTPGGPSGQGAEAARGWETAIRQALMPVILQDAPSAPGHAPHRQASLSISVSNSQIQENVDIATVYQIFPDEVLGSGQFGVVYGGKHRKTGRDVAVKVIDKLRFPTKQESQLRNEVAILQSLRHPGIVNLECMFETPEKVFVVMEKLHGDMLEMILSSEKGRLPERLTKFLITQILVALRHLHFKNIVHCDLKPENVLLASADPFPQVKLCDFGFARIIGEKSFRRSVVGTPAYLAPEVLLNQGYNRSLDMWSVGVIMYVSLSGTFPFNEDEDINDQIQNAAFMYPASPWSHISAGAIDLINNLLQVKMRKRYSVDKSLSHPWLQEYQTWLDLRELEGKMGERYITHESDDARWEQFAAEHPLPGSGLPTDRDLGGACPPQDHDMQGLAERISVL
The following applies: at 0.1 µM.

In assay [11] the target is T3, Serine/threonine-protein kinase D2 (Homo sapiens). As to conditions: at 1 µM.
Assay [12] concerns the target T4, Serine/threonine-protein kinase D3 (Homo sapiens) (UniProt O94806).
T4 sequence (whole entry): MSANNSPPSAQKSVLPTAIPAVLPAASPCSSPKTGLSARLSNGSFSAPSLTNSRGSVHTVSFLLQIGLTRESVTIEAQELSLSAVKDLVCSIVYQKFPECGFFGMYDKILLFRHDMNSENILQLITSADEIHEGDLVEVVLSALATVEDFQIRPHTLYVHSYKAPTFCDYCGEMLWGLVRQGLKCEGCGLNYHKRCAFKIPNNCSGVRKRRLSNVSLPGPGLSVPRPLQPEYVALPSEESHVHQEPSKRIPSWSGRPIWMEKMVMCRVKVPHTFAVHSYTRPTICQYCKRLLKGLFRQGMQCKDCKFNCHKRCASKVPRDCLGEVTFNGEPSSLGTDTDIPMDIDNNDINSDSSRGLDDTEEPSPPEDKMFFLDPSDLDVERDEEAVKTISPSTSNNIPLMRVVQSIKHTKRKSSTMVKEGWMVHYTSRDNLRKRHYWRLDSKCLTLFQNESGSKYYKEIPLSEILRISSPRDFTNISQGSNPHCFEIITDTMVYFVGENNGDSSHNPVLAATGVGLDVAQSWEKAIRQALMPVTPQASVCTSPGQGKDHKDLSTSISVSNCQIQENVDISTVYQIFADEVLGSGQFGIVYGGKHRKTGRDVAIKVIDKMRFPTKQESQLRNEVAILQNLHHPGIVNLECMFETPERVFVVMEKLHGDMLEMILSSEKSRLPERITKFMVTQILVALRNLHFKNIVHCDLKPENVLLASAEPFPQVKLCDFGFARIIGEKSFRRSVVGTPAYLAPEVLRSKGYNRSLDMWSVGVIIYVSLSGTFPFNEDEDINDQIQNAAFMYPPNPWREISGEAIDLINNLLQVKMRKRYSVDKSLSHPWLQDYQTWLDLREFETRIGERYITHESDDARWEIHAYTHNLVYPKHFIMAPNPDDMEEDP
As to conditions: at 0.1 µM.

Assay [13] deals with T4, Serine/threonine-protein kinase D3 (Homo sapiens). As to conditions: at 1 µM.
In assay [14] the target is T5, cGMP-dependent protein kinase 1 (Homo sapiens) (UniProt Q13976).
T5 sequence (whole entry): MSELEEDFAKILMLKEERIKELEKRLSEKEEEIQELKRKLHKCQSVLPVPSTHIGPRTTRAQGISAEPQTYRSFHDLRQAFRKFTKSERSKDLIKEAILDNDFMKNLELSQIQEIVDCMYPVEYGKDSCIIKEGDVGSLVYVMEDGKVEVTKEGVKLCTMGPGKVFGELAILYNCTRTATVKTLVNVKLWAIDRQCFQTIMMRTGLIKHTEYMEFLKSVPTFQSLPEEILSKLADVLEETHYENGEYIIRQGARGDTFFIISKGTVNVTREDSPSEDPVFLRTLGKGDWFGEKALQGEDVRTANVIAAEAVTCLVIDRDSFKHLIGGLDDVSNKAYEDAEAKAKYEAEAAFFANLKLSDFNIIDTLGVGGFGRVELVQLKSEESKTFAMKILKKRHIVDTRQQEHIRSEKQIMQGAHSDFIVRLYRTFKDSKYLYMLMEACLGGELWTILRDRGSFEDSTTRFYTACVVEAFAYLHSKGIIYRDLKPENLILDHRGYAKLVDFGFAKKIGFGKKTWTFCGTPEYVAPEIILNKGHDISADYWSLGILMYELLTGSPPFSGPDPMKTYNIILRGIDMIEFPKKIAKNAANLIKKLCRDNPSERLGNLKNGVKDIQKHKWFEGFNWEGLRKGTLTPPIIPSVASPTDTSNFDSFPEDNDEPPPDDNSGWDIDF
As to conditions: at 0.1 µM.

Assay [15] has as its target T5, cGMP-dependent protein kinase 1 (Homo sapiens). The following applies: at 1 µM.
The target in assay [16] is T6, cGMP-dependent protein kinase 2 (Homo sapiens) (UniProt Q13237).
T6 sequence (whole entry): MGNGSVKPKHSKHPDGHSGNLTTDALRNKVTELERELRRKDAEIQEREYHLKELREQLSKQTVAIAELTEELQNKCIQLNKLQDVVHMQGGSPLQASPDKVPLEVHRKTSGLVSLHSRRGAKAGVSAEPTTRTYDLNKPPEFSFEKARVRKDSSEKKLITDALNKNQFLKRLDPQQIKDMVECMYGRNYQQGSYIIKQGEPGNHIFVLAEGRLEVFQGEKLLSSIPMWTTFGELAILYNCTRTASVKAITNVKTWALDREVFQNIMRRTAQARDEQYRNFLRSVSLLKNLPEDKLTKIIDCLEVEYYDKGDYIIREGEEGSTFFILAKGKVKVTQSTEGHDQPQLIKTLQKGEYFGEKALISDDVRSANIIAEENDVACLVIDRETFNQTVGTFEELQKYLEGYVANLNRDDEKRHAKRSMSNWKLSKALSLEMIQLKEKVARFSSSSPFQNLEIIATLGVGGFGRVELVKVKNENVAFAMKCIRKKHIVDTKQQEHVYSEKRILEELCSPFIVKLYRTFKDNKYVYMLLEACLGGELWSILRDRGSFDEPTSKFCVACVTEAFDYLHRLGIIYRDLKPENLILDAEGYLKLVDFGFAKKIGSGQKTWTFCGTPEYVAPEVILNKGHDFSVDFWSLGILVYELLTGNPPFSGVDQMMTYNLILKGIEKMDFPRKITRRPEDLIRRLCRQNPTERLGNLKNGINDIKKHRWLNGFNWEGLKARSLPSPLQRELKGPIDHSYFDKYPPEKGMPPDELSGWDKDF
As to conditions: at 0.1 µM.

Assay [17] addresses T6, cGMP-dependent protein kinase 2 (Homo sapiens). The following applies: at 1 µM.
In assay [18] the target is T7, cAMP-dependent protein kinase catalytic subunit PRKX (Homo sapiens) (UniProt P51817).
T7 sequence (whole entry): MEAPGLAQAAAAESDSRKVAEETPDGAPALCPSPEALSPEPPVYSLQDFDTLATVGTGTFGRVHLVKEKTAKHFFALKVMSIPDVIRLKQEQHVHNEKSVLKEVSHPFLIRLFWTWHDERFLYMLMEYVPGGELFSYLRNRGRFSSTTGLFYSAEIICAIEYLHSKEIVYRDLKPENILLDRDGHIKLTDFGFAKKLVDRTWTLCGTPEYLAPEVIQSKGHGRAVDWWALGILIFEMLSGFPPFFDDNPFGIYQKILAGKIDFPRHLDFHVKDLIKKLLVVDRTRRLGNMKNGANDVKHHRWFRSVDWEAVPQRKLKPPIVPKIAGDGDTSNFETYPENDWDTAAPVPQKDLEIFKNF
As to conditions: at 0.1 µM.

In assay [19] the target is T7, cAMP-dependent protein kinase catalytic subunit PRKX (Homo sapiens). The following applies: at 1 µM.
The target of assay [20] is Rho-associated protein kinase 1 (Homo sapiens) (UniProt Q13464). The following applies: at 0.1 µM.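 Note: values are mean percent inhibition of ROCK1.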
Sequence of Rho-associated protein kinase 1 (Homo sapiens) (Q13464 2-1354 limits assumed): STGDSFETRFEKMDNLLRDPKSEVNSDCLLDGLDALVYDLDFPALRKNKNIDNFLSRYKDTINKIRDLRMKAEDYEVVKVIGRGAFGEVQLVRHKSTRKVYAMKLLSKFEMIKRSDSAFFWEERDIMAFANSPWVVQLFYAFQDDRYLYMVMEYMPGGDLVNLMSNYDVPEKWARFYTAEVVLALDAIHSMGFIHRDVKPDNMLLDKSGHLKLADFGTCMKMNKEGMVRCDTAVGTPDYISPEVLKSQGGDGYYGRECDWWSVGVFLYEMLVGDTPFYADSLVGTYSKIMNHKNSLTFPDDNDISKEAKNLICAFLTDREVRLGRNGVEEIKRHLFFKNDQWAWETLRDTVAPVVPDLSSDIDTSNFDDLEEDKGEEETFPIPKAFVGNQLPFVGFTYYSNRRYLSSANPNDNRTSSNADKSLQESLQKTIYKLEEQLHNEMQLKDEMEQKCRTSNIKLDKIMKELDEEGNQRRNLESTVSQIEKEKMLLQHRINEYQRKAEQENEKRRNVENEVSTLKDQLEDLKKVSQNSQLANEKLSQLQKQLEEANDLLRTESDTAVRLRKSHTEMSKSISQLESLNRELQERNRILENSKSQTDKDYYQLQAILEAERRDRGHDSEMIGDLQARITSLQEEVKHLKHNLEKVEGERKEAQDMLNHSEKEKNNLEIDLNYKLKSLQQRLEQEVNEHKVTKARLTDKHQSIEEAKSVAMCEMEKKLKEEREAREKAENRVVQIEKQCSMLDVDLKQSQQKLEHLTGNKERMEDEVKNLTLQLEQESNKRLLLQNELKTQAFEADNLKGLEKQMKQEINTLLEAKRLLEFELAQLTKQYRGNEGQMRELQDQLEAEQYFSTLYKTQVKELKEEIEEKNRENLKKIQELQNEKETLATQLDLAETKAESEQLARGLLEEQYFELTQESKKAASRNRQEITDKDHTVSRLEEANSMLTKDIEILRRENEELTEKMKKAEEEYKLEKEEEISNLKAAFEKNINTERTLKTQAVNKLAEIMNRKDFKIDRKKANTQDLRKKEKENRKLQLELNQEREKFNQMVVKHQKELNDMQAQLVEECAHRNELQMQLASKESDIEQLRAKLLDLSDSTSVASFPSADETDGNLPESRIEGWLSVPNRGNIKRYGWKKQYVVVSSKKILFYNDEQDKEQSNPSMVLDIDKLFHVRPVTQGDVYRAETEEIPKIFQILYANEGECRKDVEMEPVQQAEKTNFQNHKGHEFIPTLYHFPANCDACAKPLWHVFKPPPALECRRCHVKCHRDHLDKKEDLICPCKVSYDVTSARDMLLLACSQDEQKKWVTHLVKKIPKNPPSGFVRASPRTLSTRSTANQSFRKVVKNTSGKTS

Sequence of Protein kinase C beta type (Homo sapiens) (P05771 2-671 limits assumed): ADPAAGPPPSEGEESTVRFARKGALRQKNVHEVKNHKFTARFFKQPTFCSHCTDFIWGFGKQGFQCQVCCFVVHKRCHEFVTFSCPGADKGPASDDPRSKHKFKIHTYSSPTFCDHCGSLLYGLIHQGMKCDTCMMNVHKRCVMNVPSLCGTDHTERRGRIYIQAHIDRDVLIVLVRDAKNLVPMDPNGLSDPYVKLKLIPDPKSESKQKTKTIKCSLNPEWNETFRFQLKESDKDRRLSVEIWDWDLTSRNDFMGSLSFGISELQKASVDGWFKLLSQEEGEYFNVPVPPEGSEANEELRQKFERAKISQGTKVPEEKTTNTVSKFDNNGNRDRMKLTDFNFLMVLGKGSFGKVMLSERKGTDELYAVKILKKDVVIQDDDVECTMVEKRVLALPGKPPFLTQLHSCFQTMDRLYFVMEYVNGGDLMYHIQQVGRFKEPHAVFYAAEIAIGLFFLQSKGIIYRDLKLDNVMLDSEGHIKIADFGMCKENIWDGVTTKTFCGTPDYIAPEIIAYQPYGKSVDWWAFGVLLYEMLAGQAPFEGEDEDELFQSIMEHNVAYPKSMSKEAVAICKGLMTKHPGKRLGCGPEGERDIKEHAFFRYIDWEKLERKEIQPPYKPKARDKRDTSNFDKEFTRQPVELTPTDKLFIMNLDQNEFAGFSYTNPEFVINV
Sequence of Protein kinase C theta type (Homo sapiens) (Q04759 whole entry, looked up): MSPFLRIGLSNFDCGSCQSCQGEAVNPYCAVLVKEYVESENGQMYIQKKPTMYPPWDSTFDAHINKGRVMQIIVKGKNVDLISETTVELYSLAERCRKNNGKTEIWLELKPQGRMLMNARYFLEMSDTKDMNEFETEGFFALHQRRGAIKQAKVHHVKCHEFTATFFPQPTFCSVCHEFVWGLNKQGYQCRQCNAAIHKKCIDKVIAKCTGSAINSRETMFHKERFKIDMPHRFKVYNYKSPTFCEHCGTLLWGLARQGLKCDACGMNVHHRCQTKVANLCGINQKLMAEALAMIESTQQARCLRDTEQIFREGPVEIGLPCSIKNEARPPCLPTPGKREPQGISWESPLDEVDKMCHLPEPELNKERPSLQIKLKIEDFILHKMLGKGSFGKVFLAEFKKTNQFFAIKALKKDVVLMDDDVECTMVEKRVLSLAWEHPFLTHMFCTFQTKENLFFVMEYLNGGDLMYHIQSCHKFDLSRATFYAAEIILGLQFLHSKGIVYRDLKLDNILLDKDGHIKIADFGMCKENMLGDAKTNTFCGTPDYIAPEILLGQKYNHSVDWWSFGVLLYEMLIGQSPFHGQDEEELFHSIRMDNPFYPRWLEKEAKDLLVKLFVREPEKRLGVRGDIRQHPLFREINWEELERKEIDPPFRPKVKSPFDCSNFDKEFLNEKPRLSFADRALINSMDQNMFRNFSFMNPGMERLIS

As to `CN(C)c1ccc2c(c1)/C(=C/Nc1ccc(S(N)(=O)=O)cc1)C(=O)N2`, the inhibition came to 2.72% in assay [1]; 2.24% in assay [2]; 1.5% in assay [3]; 1.16% in assay [4]; 0.84% in assay [5]; 1.61% in assay [6]. Also, the inhibition worked out at 1.98% in assay [7]; 2.16% in assay [8]; 7.78% in [9]; 1.23% in assay [10]; 5.28% in [11]; 3.16% in [12]. Further, the inhibition in assay [13] was found to be 4.44%; in assay [14], 2.39%; in assay [15], 1.76%; in [16], 1.53%; in assay [17], 8.65%; in assay [18], 0.94%. Further, the inhibition in [19] was 2.58%; in [20], 0.76%.

These data come from ChEMBL document CHEMBL1961873, “Compounds: GSK PKIS; Assays: Nanosyn kinase panel” (2012).
